Results on 97 molecules are retold here after PubChem BioAssay AID720 (The Scripps Research Institute Molecular Screening Center, 2007).

Among all 97,000 compounds or so, about 140 (0.14%) were called active. This is one part of a sample in which actives are shown more often than they occur. Unmarked numbers belong to inactive results.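 The calls were made as follows: active = inhibition above the screen-wide mean inhibition plus 3 SD (cut at about 15% in these data); inactive = the rest.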

The target in the test is Ephrin type-B receptor 4 (Homo sapiens) (UniProt P54760). Kind of test: blockers of EphB4 ligand binding – biochemical, TNYL-RAW peptide probe, fluorescence polarization, primary screen (AID 720).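 Also: 0% = DMSO wells and 100% = excess unlabeled TNYL-RAW peptide.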 Particulars: EphB4 LBD / TNYL-RAW-Alexa532 peptide, at 7 µM, hits give high values.
Sequence of Ephrin type-B receptor 4 (Homo sapiens) (P54760 whole entry, looked up, the tested form may be a part): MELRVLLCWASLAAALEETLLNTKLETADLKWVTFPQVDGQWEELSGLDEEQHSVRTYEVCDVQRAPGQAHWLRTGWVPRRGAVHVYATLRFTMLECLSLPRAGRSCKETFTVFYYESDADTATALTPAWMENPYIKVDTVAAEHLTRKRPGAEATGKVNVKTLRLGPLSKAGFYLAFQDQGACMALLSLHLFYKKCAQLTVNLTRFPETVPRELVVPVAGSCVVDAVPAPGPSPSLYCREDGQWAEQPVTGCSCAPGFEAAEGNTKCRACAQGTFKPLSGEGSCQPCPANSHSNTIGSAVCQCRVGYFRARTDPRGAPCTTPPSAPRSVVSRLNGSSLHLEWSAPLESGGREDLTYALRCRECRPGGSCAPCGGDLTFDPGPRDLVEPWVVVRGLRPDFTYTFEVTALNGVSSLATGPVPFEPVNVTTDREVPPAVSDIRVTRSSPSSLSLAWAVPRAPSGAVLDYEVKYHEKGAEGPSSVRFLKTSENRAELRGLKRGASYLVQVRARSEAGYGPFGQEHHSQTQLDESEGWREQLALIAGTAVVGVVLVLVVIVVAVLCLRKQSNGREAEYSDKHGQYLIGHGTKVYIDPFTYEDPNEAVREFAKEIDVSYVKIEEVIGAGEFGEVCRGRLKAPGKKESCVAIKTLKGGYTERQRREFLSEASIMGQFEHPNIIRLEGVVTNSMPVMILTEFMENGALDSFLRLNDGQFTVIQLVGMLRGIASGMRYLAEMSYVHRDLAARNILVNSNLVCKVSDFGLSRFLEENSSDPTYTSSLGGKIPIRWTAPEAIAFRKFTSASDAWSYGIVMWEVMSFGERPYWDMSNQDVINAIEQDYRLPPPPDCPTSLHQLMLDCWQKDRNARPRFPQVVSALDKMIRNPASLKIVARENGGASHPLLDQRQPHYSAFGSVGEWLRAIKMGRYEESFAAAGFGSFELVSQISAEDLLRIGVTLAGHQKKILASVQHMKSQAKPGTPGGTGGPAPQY
For `Nc1ccc(C(=O)OCC(=O)NC2CCCc3ccccc32)cc1[N+](=O)[O-]` (configuration not stated), the inhibition (usually the drop in the measured response relative to a control, in per cent) is -2.7%.

With `CCOCCn1c(C(C)C)nc2ccccc21`, the inhibition was 0.96%. The same measure for `CS(=O)(=O)N1CCN(c2cccc(Cl)n2)CC1`: -3.22%; for `COCCn1c(SCc2nc3cc(OC)c(OC)cc3c(=O)[nH]2)nnc1-c1ccncc1`: 5.33%.

`CCCOc1cc(C)c(S(=O)(=O)n2nnc3ccccc32)cc1C`: the inhibition is -0.8%. In the case of `O=C(Nc1cccc(NC(=O)c2ccco2)c1)c1cnccn1`, the inhibition is -6.85%. `CN1/C(=c2/s/c(=C3/C(=O)N(c4ccccc4)NC3=Nc3ccccc3)n(C)c2=O)C(C)(C)c2ccccc21`: the inhibition was 0.36%.

Turning to `COC(=O)c1ccc(NC(=O)C23CC4CC(C2)CC(n2cnc(Cl)n2)(C4)C3)cc1`, the inhibition is 3.33%. Take `COC(=O)/C(=C\Nc1ccccc1)NC(=O)c1ccc(Cl)cc1Cl`: the inhibition is 2.49%. The same measure for `O=C(Nc1cccn(Cc2c(Cl)cccc2Cl)c1=O)c1ccc(Cl)cc1`: 4.57%. For `CCOC(=O)c1[nH]c(C)c(C(=O)OCC(=O)N2c3ccccc3CC2C)c1C` (configuration not stated), the inhibition was 2.53%. With `S=C(NCCC1=CCCCC1)Nc1ccccc1` the figure was 4.71%. In the case of `COc1ccc(-c2csc3nc(-c4ccccc4F)oc(=O)c23)cc1OC`, the inhibition was -10.2%. With `Cc1cccc(NC(=S)Nc2ccc(Br)cc2)c1` the figure was 1.26%. In the case of `Cc1ccc(NC(=S)N/N=C2/CCCc3c(C)cc(C)cc32)cc1`, the inhibition is 0.47%. Take `COc1cccc2c1OCC1COc3c(c(=O)n(C)c(=O)n3C)C21` (configuration not stated): the inhibition is 5.25%. The same measure for `COC(=O)c1cc(OC)ccc1-c1ccc(OC)cc1`: -6.72%; for `CCCc1nnc(NC(=O)c2cccs2)s1`: -2.26%; for `C/C(=N\NC(=O)c1nc(C)cc(C)n1)c1ccccc1`: 3.33%. Turning to `Cc1ccc(C(=O)c2c(NC(=O)c3ccncc3)sc3c2CCCC3)cc1`, the inhibition was 1.3%. With `CCN1CCC(=NNC(=O)c2ccc(C)c([N+](=O)[O-])c2)CC1` the figure was 8.39%; with `O=c1c2ccccc2nc2n1C1(CCCCC1)Cc1ccccc1-2`, 6.44%; with `CN(C)Cc1ccccc1C1(O)c2ccccc2CSc2ccccc21` (configuration not stated), 2.27%.

On to `O=c1[nH][nH]c(C(F)(F)F)c1C=NCc1ccccc1Cl`, for which the inhibition is 2.43%. With `CCn1nc(C)c(NC(=O)/C=C/c2ccc(OC)c(COc3ccc(Br)cc3)c2)c1C` the figure was 7.03%; with `O=C1Nc2cc(Cl)c(Cl)cc2N(O)N1c1cc(Cl)cc(Cl)c1`, 2.41%; with `Cc1ccc2c(Cl)c(C(=O)NCCCn3ccnc3)sc2c1`, 8.67%. With `N=c1c2c3c(sc2nc2n1CCCCC2)CCCC3` the figure was 6.43%; with `CCCn1c(C)cc(C(=O)COC(=O)c2c(C)nn(-c3ccccc3)c2C)c1C`, 0.32%; with `CC(C)Cc1oc(C(=O)O)cc1CN`, -0.3%. With `CCOc1cc(C(=O)Nc2c(C)ccc3nsnc23)cc(OCC)c1OCC` the figure was -8.62%; with `O=c1nc(N2CCOCC2)nc2n1CCO2`, -6.76%; with `c1ccc(-c2ccnc3nc(-n4cccc4)nn23)cc1`, -2.67%. Take `O=C(CN1CCN(S(=O)(=O)c2ccc3ccccc3c2)CC1)NC(=O)NC1CCCCC1`: the inhibition is 5.63%. `CCOC(=O)c1sc(C)c2c1NC(C)(c1cccc3ccccc13)NC2=O` (configuration not stated): the inhibition was 13.2%.

Regarding `CC(=O)c1cccc(NC(=O)N2CCCC2C(=O)NCCC(C)C)c1` (configuration not stated), the inhibition was 3.74%. Consider `O=S(=O)(Cc1cc(Sc2ccccc2)nc(-c2ccccc2)n1)c1ccccc1`, for which the inhibition was -3.64%. Take `Cc1ccc(NC(=O)C(C)c2cccc(C(=O)c3ccccc3)c2)cc1` (configuration not stated): the inhibition is -1.1%. With `COc1ccccc1NC(=O)C1CCCN(c2cc(C)nc3ncnn23)C1` (configuration not stated) the figure was -5.56%; with `CCOC(=O)C1=C(c2ccccc2)O/C(=C(/C(=O)OC)C(F)(F)F)S1`, -6.59%.

As to `O=S(=O)(N/N=C\c1cccn1-c1ccccc1)c1ccc2ccccc2c1`, the inhibition was -8.09%.

Regarding `C=CCNC(=O)c1sc(SC)cc1-c1ccc(Cl)cc1`, the inhibition was -2.13%.

As to `CCC1CCCCN1C(=O)Nc1cccc(NC(=O)N2CCCCC2CC)c1` (configuration not stated), the inhibition was 16.1% (active). With `O=C(Nc1sc2c(c1-c1nc3ccccc3[nH]1)CCCC2)C1CC1` the figure was -2.93%; with `Cc1cc2nc(C)n(CCCNC(=O)Nc3ccccc3)c2cc1C`, -0.81%; with `CC(C)C(=O)NC(NC(=S)NC1CCS(=O)(=O)C1)C(Cl)(Cl)Cl` (configuration not stated), 2.04%. As to `CCOc1cc(NC(=O)c2ccco2)c(OCC)cc1NC(=O)COc1ccccc1`, the inhibition is -10%. For the molecule `O=C(COC(=O)c1n[nH]c2ccccc12)NCc1ccccc1`, the inhibition was 1.83%.

For `CCOC(=O)C1Sc2[nH]c(=O)sc2C(c2ccc(Cl)cc2)C1C(=O)OCC` (configuration not stated), the inhibition is 6.17%. With `O=C(NC1CC1)c1ccc2c(c1)NC(=O)c1ccccc1S2` the figure was 0.56%; with `COc1ccc(/C(O)=C2\C(=O)C(=O)N(Cc3ccco3)C2c2ccc(OC)cc2OC)cc1` (configuration not stated), -7.3%.

Take `COC(=O)c1ccc(C2C(Oc3ccccc3C)C(=O)N2CCc2ccc(OC)c(OC)c2)cc1` (configuration not stated): the inhibition is -5.62%. With `COC(=O)c1ccc(S(=O)(=O)N2CCC(c3nc4ccccc4o3)CC2)cc1` the figure was 2.06%. With `O=C(CSCc1ccc([N+](=O)[O-])cc1)NCCSCc1ccccc1` the figure was 4.49%; with `COc1ccc2c(c1)C(C)=CC(C)(C)N2C(=O)Nc1ccccc1`, 6.35%. For the molecule `O=C(COc1ncnc2c(Cl)cc(Cl)cc12)N1CCN(S(=O)(=O)c2ccccc2)CC1`, the inhibition was -7.07%. `Cc1cc(C)nc(SC(C)C(=O)N/N=C/c2cccs2)n1` (configuration not stated): the inhibition was 2.66%.

Regarding `COc1ccc(CC(NC(C)=O)C(=O)N2CCN(C(=O)Nc3cccc(Cl)c3)CC2)cc1OC` (configuration not stated), the inhibition is -2.32%. Take `CC(C)CC(N=C1NC(C)(C)Cc2ccccc21)C(=O)O` (configuration not stated): the inhibition is 0.51%. The same measure for `O=P(O)(CP(=O)(c1ccccc1)c1ccccc1)c1ccccc1O`: 4%; for `O=[N+]([O-])c1ccccc1/C=N/n1c(COc2ccccc2)n[nH]c1=S`: 2.36%. Take `O=C(C1=C(O)C(=O)N(Cc2ccccc2)C1c1cccnc1)c1ccco1` (configuration not stated): the inhibition is 27% (active). With `Cc1cccc(C)c1NC(=O)CCS(=O)(=O)c1cccc2nsnc12`, the inhibition is 7.08%. The same measure for `COC(=O)Cc1cc(=O)oc2c(C)c(O)ccc12`: -7.76%. For the molecule `NC(=O)c1c(NC(=O)CSc2nnc(-c3ccco3)n2N)sc2c1CCCC2`, the inhibition is 0.73%. For the molecule `NC(=O)COc1ccc(/C=N/NC(=O)C2CCCN2S(=O)(=O)c2ccc(Cl)cc2)cc1` (configuration not stated), the inhibition was 0.72%. In the case of `O=C(NCC(=O)N(Cc1cccs1)C(C(=O)NC1CCCCC1)c1ccco1)c1cccs1` (configuration not stated), the inhibition was -1.39%. Consider `CC(C)c1ccc(N2CCN(C(=O)c3ccccc3NC(=O)/C=C(\C(=O)O)c3ccccc3)CC2)cc1`, for which the inhibition is -2.32%. With `CCC(C)(C(=O)NC1CCCCC1)N(C)C(=O)c1ccc2c(c1)OCO2` (configuration not stated) the figure was 3.83%; with `Cc1ccc(-c2nn(-c3ccccc3)cc2/C=N/NC(=O)c2ccc3c(c2)OCO3)cc1`, -6.96%. The same measure for `CC(=O)c1cc2c(cc1NC(=O)CN1CCCCCC1)OCO2`: -6.18%; for `O=C(Cc1ccc(S(=O)(=O)N2CCOCC2)s1)NCCC(c1ccccc1)c1ccccc1`: -2.3%; for `CC(=O)Nc1cccc(/C(C)=N/NC(=O)c2ccccc2Cl)c1`: 2.34%.

For `CCc1nn(-c2cc(Oc3cccc4ccccc34)nc(-c3ccccc3)n2)c(N)c1C#N`, the inhibition was -9.42%. The same measure for `Cc1ccsc1/C=C1\SC(N2CCOCC2)=NC1=O`: -4.07%; for `O=C(CSC1=Nc2ccccc2C2=NC(CC(=O)NCc3ccco3)C(=O)N12)NCc1ccco1` (configuration not stated): -6.96%; for `Cc1ccc(CCN2CC(C(=O)O)CC2=O)cc1` (configuration not stated): -3.41%.

For the molecule `COc1cc(C)c(C(C)C)cc1S(=O)(=O)n1ccnc1`, the inhibition is 1.74%. The same measure for `Cn1cnc([N+](=O)[O-])c1Nc1ccccc1O`: 2.1%; for `O=C(CCC(=O)OCc1cccc(C(=O)Oc2ccccc2)c1)Nc1cccc2ccccc12`: 3.74%; for `O=C(OCN1C(=O)c2ccccc2C1=O)/C(=C\c1ccco1)NC(=O)c1ccccc1`: -9.89%. Regarding `CCCc1nnc(NC(=O)CN2C(=O)c3ccccc3S2(=O)=O)s1`, the inhibition was 18.1% (active). With `CC(=O)c1cccc(NC(=O)N2CCCC2C(=O)NCCc2ccccc2)c1` (configuration not stated) the figure was 0.44%. For the molecule `COC(=O)c1cccc(N(C(=O)c2ccco2)C(C(=O)NC2CCCC2)c2ccco2)c1` (configuration not stated), the inhibition is -2.29%.

Consider `CCCCc1nnc(NC(=O)CSc2nc(C)cc(=O)[nH]2)s1`, for which the inhibition was 0.99%. With `CCCc1nc2sc3c(c2c(=O)n1NC(=O)CCCl)CCCC3` the figure was 2.57%; with `COc1ccc(OCCCC(=O)Oc2ccc(OC)cc2)cc1`, 5.05%. With `O=C(c1cc2sccc2n1Cc1ccc(F)cc1)N1CCc2ccccc21` the figure was 4.78%; with `Cc1cccc(NC(=O)c2ccc(OCC(=O)NCc3ccccc3)cc2)c1C`, 0.02%.

As for `O=C(N/N=C\c1ccc(-c2ccc(Cl)c(Cl)c2)o1)C(=O)N1CCCC1`, the inhibition is -0.37%. With `CC(C)CNC(=O)CC(c1ccccc1)c1c(O)ccc2ccccc12` (configuration not stated), the inhibition was 2.89%.

As for `Cc1c(NC(=O)/C=C/C(=O)O)cccc1[N+](=O)[O-]`, the inhibition was -6.42%. With `O=C1c2ccccc2C(=O)N1CCCc1nc(-c2ccccc2)no1` the figure was 5.53%; with `Cc1nc(NNC(=O)c2ccccc2)cc(-c2ccccc2)n1`, 8.09%.

In the case of `Cc1cc(=O)oc2cc(OC(C)C(=O)Nc3ccc(N4CCOCC4)cc3)ccc12` (configuration not stated), the inhibition is 8.06%. Regarding `O=C(NCCc1ccccn1)c1cc(C(=O)C2CCCCC2)c[nH]1`, the inhibition is 1.78%. With `O=S(=O)(N1CCOCC1)N1CCN(c2ccccc2F)CC1` the figure was 20.7% (active).
